# HPGD inh – HPGD (human) dehydrogenase inhibition; hit rate 4.3% among 150,000; P15428; Potency, µM, inactives show at the highest dose activity change, negative = inhibition, hits mostly inhibitors; purified HPGD, NADH fluorescence kinetic, PGE2 substrate; further: on the % scale 0 is the no-effect control and ±100 the full control effect
# Target sequence (P15428 whole entry, looked up): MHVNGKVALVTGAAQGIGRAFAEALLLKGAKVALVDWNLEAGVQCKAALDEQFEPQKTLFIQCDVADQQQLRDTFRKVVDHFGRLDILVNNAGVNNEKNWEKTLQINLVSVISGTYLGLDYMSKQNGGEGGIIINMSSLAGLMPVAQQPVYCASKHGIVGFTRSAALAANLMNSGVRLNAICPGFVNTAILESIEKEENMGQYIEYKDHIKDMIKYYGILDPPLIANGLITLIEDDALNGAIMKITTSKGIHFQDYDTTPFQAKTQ
#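 20 nM HPGD preincubated 15 min at room temperature with compound in 50 mM Tris-HCl pH 8, 0.01% Tween 20. Started with 1 mM NAD+ and 30 uM prostaglandin E2; NADH fluorescence (360/450 nm) read 5 times over 30-s intervals, last minus first.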
# ALDH1A1 block – ALDH1A1 (human) enzyme inhibition; P00352; Purified ALDH1A1, NADH fluorescence, propionaldehyde substrate; Potency, µM (highest dose often 75.3 µM), without a hit: top-dose activity, negative = inhibition, most hits filed as inhibitors; hit rate 7.3% among 220,000;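 further: plate controls were no enzyme wells and a reference inhibitor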
# Target sequence (P00352 whole entry, looked up): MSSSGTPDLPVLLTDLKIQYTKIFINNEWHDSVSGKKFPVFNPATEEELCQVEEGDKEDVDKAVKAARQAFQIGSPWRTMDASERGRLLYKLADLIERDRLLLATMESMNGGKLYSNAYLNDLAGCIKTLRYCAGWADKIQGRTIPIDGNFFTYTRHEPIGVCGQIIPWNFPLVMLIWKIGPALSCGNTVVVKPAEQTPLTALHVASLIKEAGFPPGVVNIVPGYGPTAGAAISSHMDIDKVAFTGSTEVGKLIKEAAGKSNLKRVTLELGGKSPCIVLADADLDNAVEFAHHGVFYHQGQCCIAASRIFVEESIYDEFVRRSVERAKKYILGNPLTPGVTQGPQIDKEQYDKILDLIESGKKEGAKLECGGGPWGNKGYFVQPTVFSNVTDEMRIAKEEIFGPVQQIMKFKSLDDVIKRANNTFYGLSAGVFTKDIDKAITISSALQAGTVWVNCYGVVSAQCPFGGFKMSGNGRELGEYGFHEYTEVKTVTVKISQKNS
# HTT cytoprotect – cytoprotection in Huntington HTT-Q103 PC12 cell model; hit rate 0.14% among 230,000; Potency, µM (highest dose often 56.4 µM), without a hit: cytoprotection (ATP increase), most hits filed as activators; PC12 HTT-Q103 induced, cytoprotection, ATP luminescence, 40 h; active means well fitted curve in the direction sought with a large enough effect; inconclusive means small, poorly fitted or top-dose-only effect, or another doubt; inactive means no such curve, though single readings can be large; an effect the other way counts as inactive or inconclusive; further: % of control where 0% means no effect; nearly all actives have a fitted effect of over 45% in size
#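 Readout: ATPlite luminescence (ATP level). Model: stable PC12, inducible Htt exon1 Q103-GFP. Inducer: tebufenozide, 100 nM final. Compounds: dose series. No G418 in medium.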
# JMJD2E inh – JMJD2E (human) inhibition. hit rate 1.6% among 230,000. Potency, µM (series often up to 57.1 µM), inactives show top-dose activity change, negative = inhibition, actives largely listed as inhibitors. JMJD2E catalytic domain, FDH-coupled NADH fluorescence (FDH is formaldehyde dehydrogenase);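 further: 0% = wells with enzyme and -100% = buffer wells without enzyme; nearly all actives have a fitted effect of over 50% in size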
# HTT aggregate – inhibitors of mutant huntingtin aggregate formation in PC12 cells | AID 1688 | PC12 HttQ103-GFP aggregates, Acumen cytometry, 40 h | hit rate 1.1% among 220,000 | Potency, µM (doses to about 46.1 µM), for the others: top-dose activity change, negative = inhibition, actives largely listed as inhibitors; active means well fitted curve in the direction sought with a large enough effect; inconclusive means small, poorly fitted or top-dose-only effect, or another doubt; inactive means no such curve, though single readings can be large; an effect the other way counts as inactive or inconclusive; further: on the % scale 0 is the no-effect control and ±100 the full control effect; nearly all actives have a fitted effect of over 60% in size
#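 Using laser scanning cytometry, GFP-positive aggregates were counted after lysis of PC12 cells induced with 100 nM tebufenozide to express HTT exon 1 Q103–GFP. Compounds were tested in titration.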
# LMNA splice mod – modulators of lamin A splicing. HeLa LMNA splicing GFP/RFP minigene ratio, 48 h. hit rate 0.01% among 200,000. Potency, µM (doses to about 46.1 µM), for inactives: at the top dose ratio change, negative = inhibition, most hits filed as inhibitors; active means well fitted inhibition curve with a large enough effect in the signal ratio, with a control signal flat, not every such curve was filed as active; inconclusive means small, poorly fitted or top-dose-only effect, or effect the other way, or a change in a side signal; the % refers to the signal ratio; further: on the % scale 0 is the no-effect control and ±100 the full control effect
#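 Read-out is the ratio of GFP to DsRed2 object intensity, acquired by 488 nm laser-scanning cytometry on HeLa lamin A-EGFP minigene reporter cells. Compound incubation 48 hrs at 37 °C in Opti-MEM with 2% FBS; DMSO 0.5% final.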
# The depositor's hits bear a star; ? = inconclusive; . = no result given; ! = not active in a repeat; [ ] = remark or other dose. An excerpt weighted towards active compounds, which were near 9.2% of everything screened. Unless noted, the call rests on the fitted dose curve; in most records, active means well fitted inhibition curve with a large enough effect (not every such curve was filed as active); inconclusive means small, poorly fitted or top-dose-only effect, or another doubt; inactive means no such curve, though single readings can be large or run the other way. Potency means the concentration at half of the fitted maximal effect.
SMILES,HPGD inh,ALDH1A1 block,HTT cytoprotect,JMJD2E inh,HTT aggregate,LMNA splice mod
N#CCc1ccccc1,-8%,2%,-3%,.,.,.
CC(C)(C)C(=O)CP(=O)(O)O,-3%,2%[13.5 µM],4%[10 µM],.,.,.
CC12C=CC(=O)C=C1CCC1C2=CCC2(C)C1CC[C@@H]2C(=O)CN1CCN(c2cc(N3CCCC3)nc(N3CCCC3)n2)CC1 (stereo partly specified),.,?,-9%,.,.,.
Cc1c2ccncc2c(C)c2c1[nH]c1ccccc12,-16%,?,-82%[40.3 µM],13µM*,-11%,?
Cc1cc2nc3c(=O)[nH]c(=O)nc-3n(C[C@H](O)[C@H](O)[C@H](O)COP(=O)(O)OP(=O)(O)OC[C@H]3O[C@@H](n4cnc5c(N)ncnc54)[C@H](O)[C@@H]3O)c2cc1C,.,.,-6%,.,?,.
N#CC(C#N)=Cc1ccc(O)c(O)c1,32µM*,11µM*,38%,7.9µM*,5%,?
Cc1cccc(CN2CCN(Cc3ccc(Cl)cc3)CC2)c1,-10%,?,-14%,16µM*,0%[1.84 µM],-1%
COC(=O)[C@@H]1[C@@H](C(=O)OC)C2(c3ccccc3-c3ccccc32)N(c2ccc(Cl)cc2)N1C#N,?,?,-36%[10 µM],?,-21%[9.22 µM],?
CC1CCCN(C(=O)CCl)C1 (stereo unspecified),-6%,0.63µM*,.,-2%,-8%,?
C=C(CC1(C(C)NP(=O)(c2ccccc2)c2ccccc2)CC1)c1ccccc1 (stereo unspecified),-12%,5%,-43%,-8%,.,.
CC1=CCCC2C1(C)CCC(C)C2(C)CC/C(C)=C/C[n+]1cn(C)c2c(N)ncnc21 (stereo unspecified),-7%,18µM*,1%,-6%,.,.
C=C(C)CN1C(=O)C(O)(CC(=O)c2ccc3c(c2)OCCO3)c2ccccc21 (stereo unspecified),-5%,11µM*,-12%[0.074 µM],-1%,8%,3%
CCCBr,-3%,5%,-7%,.,.,.
COc1cccc(CN2CCCCC2c2cccnc2)c1 (stereo unspecified),-16%,32µM*,-9%,?,-21%,?
O=P1(Nc2cccnc2)COc2ccccc2OC1,7.1µM*,-5%,-7%[0.074 µM],-1%,10%,0%
COC(=O)NC(=S)Nc1ccccc1NC(=S)NC(=O)OC,-15%,10µM*,-50%,-7%,.,?
O=c1c2ccccc2nc(/C=C/c2ccc(O)cc2)n1-c1ccccc1O,.,-12%,-3%[10 µM],-26%,0%[9.22 µM],.
CC1=CC(=O)NP(=O)(Oc2ccc3ccccc3c2)N1 (stereo unspecified),35µM*,?,-7%,-9%,8%,14%
C[C@H](Br)CN(C[C@H](C)Br)c1ccc2c(c1)Cc1ccccc1-2,-17%,-8%[13.5 µM],5%[10 µM],.,.,.
O=C(NC1(C(F)(F)F)Oc2ccccc2O1)N1CCC2(CC1)OCCO2,?,?,-27%[10 µM],14µM*,?,?
O=C1CN=C(c2ccccc2F)c2cc(Cl)ccc2N1,-16%,-2%,.,-3%,14%,?
COc1cc(C=C(C#N)C#N)cc(O)c1O,32µM*,32µM*,11%[1.9 µM],11µM*,.,?
Cc1cccc(CN2CCN(c3ccc(Cl)cc3)CC2)c1,.,?,-9%[10 µM],22µM*,21%,?
CN(C)c1ccc(-[n+]2c(-c3ccccc3)cc(-c3ccccc3)cc2-c2ccccc2)cc1,.,-14%,-163%,-6%,1.1µM*,?
Cc1cccc(-n2c(O)c(/C=C3/C(c4ccccc4)=Nc4ccccc43)c(=O)[nH]c2=O)c1,.,.,-36%[10 µM],?,-11%[9.22 µM],.
SMILES,HPGD inh,ALDH1A1 block,HTT cytoprotect,JMJD2E inh,HTT aggregate,LMNA splice mod
CC1=CC(=O)c2c(O)cccc2C1=O,25µM*!,16µM*,-18%[1.9 µM],8.9µM*,.,.
C=C1CC2C(CC[C@]3(C)C(=O)CCC23)[C@]2(C)C=CC(=O)C=C12 (stereo partly specified),-9%,28µM*,?,?,16%,?
CC1(C)CC(=O)C2=C(C1)OC(N)=C([N+](=O)[O-])C2c1ccc(C#N)s1 (stereo unspecified),.,20µM*,-5%[10 µM],-28%,8%[9.22 µM],.
C[C@@]12CCC[C@](C)(C(=O)O)[C@@H]1CCc1ccc(O)cc12,.,.,-6%,.,.,.
O=C1NC(=O)C(=Cc2ccc(SC3CCCCC3)o2)C(=O)N1,.,25µM*,.,?,24%,.
ClCc1ccccc1,-6%,-3%,4%,.,.,.
O=C(O)CNC(=O)c1ccccc1I,.,.,-14%,.,-3%,?
Cn1c(=O)oc2cc(S(=O)(=O)N3CCOCC3)ccc21,-2%,9%,-11%,6%,7%,?
O=c1[nH]c(=O)n(CC2CCCO2)c(O)c1/C=C1\C=Nc2ccccc21 (stereo unspecified),-24%,14µM*,18%[10 µM],?,32%[9.22 µM],-14%
CC(=O)Nc1ccc(S(=O)(=O)NC(CC(=O)N2CCC3(CC2)OCCO3)C(C)C)cc1 (stereo unspecified),3%,4%,7%[10 µM],5%,9%,10%
O=C(c1ccc(N2CCCCCC2)c([N+](=O)[O-])c1)N1CCC2(CC1)OCCO2,.,11µM*,?,-2%,-9%,13%[46 µM]
CC(C)c1cc2c(c(O)c1O)[C@]1(C(=O)O)CCCC(C)(C)C1CC2 (stereo partly specified),3.2µM*,16µM*,-45%,13µM*,.,.
CC1(C)CN=C(Nc2ccc(F)c(Cl)c2)S1,.,.,13%[10 µM],4%,-7%[9.22 µM],.
COc1ccc(N2C(=O)CC(N3CC=C(c4ccccc4)CC3)C2=O)cc1 (stereo unspecified),?,10µM*,-3%[10 µM],?,-18%,-1%
CCOc1c(Cl)cc(CNc2ccc(S(N)(=O)=O)cc2)cc1OC,25µM*,-3%,13%[10 µM],3%,2%,?
CC(O)CN(CCN(CC(C)O)CC(C)O)CC(C)O (stereo unspecified),.,.,-15%,.,-12%,.
CCOC(=O)c1c(C)n(Cc2ccco2)c2ccc(O)cc12,22µM*,4µM*,2%,-16%,-7%,-1%
CC(=O)NC(C)Cc1ccccc1 (stereo unspecified),-30%,-2%,-3%,10%,3%,12%
CS/C(N)=C(C#N)/C(C#N)=C(\N)SC,?,7.1µM*,-163%,.,.,.
CC(=O)[C@@H]1CC[C@H]2[C@@H]3CC[C@@H]4CC(=O)CC[C@]4(C)[C@H]3CC[C@]12C,.,?,-25%,.,.,.
Cc1cc(OC(=O)CCCNC(=O)OC(C)(C)C)c2c3c(c(=O)oc2c1)CCC3,-12%,?,-13%,2%,-13%,14%
C/C=C1/C[N@@+]2(C)CC[C@]34C(=C(C=O)[C@H]1C[C@H]32)Nc1ccccc14,.,?,-7%,.,.,.
O=C(CSc1nnnn1-c1ccccc1)Nc1ccc(N2CCOCC2)c(Cl)c1,-8%,2.2µM*,-11%,-3%,7%,?
CCCOC(=O)c1ccccc1C(=O)OCCC,-8%,?,-12%,.,.,.

# Assay outcomes from PubChem BioAssay.
